Experimental data as given in PubChem BioAssay AID1159580 (chemical genetic matrix, 2015).
“And” between values parts separate entries of the source, which are not always exact repeats. Equal entries are not always repeated. The campaign covered roughly 5,500 compounds. About 2,000 (36%) were called active. Inconclusive results (about 18%) are left out. No stated cut-off is given here; in the data, active means normalized growth mostly below about 0.91 (no sharp cut-off); inconclusive means no clear call, values can overlap the other calls; inactive means mostly above about 0.92. This is one part of the list.

Assay: chemical genetic growth profiling, strain panel (AID 1159580);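 further: tested at 20 µM; growth read once vehicle control cultures reached saturation at 30 °C; 1 = growth at the plate median or of vehicle wells; lower values mean less growth of the strain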
Settings: S. cerevisiae deletion strains, growth OD

Measured: normalized growth

NCCCS(=O)(=O)O
inactive: locus YAL013W, strain DEP1, active compounds read low 0.978 and 1.01 | locus YAL021C, strain ccr4, active compounds read low 1 | locus YAL026C, strain drs2, active compounds read low 1.04 | locus YAL030W, strain snc1, active compounds read low 1.02 | locus YAL040C, strain CLN3, active compounds read low 1.01 | locus YBL061C, strain skt5, active compounds read low 1.02 | locus YBR009C, strain hhf1, active compounds read low 1.02 | locus YBR021W, strain FUR4, active compounds read low 1 | locus YBR023C, strain chs3, active compounds read low 1.03 | locus YBR171W, strain sec66, active compounds read low 1.02 | locus YBR229C, strain ROT2, active compounds read low 0.955 | locus YBR231C, strain swc5, active compounds read low 1.01 | locus YBR279W, strain paf1, active compounds read low 1.01 | locus YCL011C, strain gbp2, active compounds read low 1.02 | locus YCL016C, strain dcc1, active compounds read low 1.01 | locus YCL029C, strain bik1, active compounds read low 0.991 | locus YCL061C, strain MRC1, active compounds read low 1.02 | locus YCL069W, strain vba3, active compounds read low 1.02 | locus YCR088W, strain abp1, active compounds read low 1.02 | locus YDL005C, strain med2, active compounds read low 1.05 | locus YDL035C, strain GPR1, active compounds read low 0.988 | locus YDL040C, strain nat1, active compounds read low 1.01 | locus YDL074C, strain BRE1, active compounds read low 1.03 | locus YDL101C, strain DUN1, active compounds read low 0.982 | locus YDL134C, strain PPH21, active compounds read low 0.985 | locus YDL185W, strain tfp1, active compounds read low 0.982 | locus YDL192W, strain arf1, active compounds read low 0.984 | locus YDR001C, strain nth1, active compounds read low 1.02 | locus YDR069C, strain doa4, active compounds read low 1.01 | locus YDR101C, strain arx1, active compounds read low 0.999 | locus YDR137W, strain rgp1, active compounds read low 1.03 | locus YDR150W, strain NUM1, active compounds read low 0.964 and 1.02 | locus YDR159W, strain sac3, active compounds read low 1.01 | locus YDR162C, strain NBP2, active compounds read low 0.982 | locus YDR195W, strain ref2 1.02 | locus YDR297W, strain sur2, active compounds read low 1.02 | locus YDR318W, strain mcm21, active compounds read low 1 | locus YDR334W, strain swr1, active compounds read low 1.03 | locus YDR335W, strain msn5, active compounds read low 1.02 | locus YDR388W, active compounds read low 0.997 | locus YDR392W, strain spt3, active compounds read low 0.936 | locus YDR502C, strain sam2, active compounds read low 0.982 | locus YEL003W, strain gim4, active compounds read low 1.02 | locus YEL037C, strain rad23, active compounds read low 1.02 | locus YEL061C, strain CIN8 (second series), active compounds read low 1.03 | locus YEL061C, strain CIN8, active compounds read low 0.981 | locus YER002W, strain NOP16, active compounds read low 1.01 | locus YER015W, strain faa2, active compounds read low 0.994 | locus YER016W, strain bim1, active compounds read low 1.03 | locus YER110C, active compounds read low 0.961 | locus YER111C, strain swi4, active compounds read low 1.03 | locus YER155C, strain BEM2 (second series), active compounds read low 1.02 | locus YER155C, strain BEM2, active compounds read low 0.988 | locus YER167W, strain BCK2, active compounds read low 1 | locus YFR010W, strain ubp6, active compounds read low 1.04 | locus YGL078C, strain dbp3, active compounds read low 0.977 | locus YGL086W, strain mad1, active compounds read low 0.98 | locus YGL167C, strain pmr1, active compounds read low 1.02 | locus YGL173C, strain kem1, active compounds read low 1.03 | locus YGL227W, strain vid30, active compounds read low 1.03 | locus YGL240W, strain doc1, active compounds read low 1 | locus YGL248W, strain PDE1, active compounds read low 0.985 | locus YGL253W, strain hxk2, active compounds read low 1.04 | locus YGR078C, strain PAC10, active compounds read low 1 | locus YGR135W, strain pre9, active compounds read low 0.977 | locus YGR229C, strain SMI1, active compounds read low 1 | locus YGR252W, strain gcn5, active compounds read low 0.908 | locus YHR013C, strain ard1, active compounds read low 1.02 | locus YHR027C, strain rpn1, active compounds read low 1.03 | locus YHR030C, strain SLT2, active compounds read low 0.984 and 1.01 | locus YHR079C, strain IRE1 (second series), active compounds read low 0.989 | locus YHR079C, strain IRE1, active compounds read low 0.996 | locus YHR094C, strain hxt1, active compounds read low 0.999 | locus YHR129C, strain ARP1, active compounds read low 0.989 | locus YHR142W, strain chs7, active compounds read low 1.06 | locus YHR200W, strain rpn10, active compounds read low 0.993 | locus YIL066C, strain RNR3, active compounds read low 0.975 | locus YIL073C, strain SPO22, active compounds read low 0.985 | locus YIL125W, strain kgd1, active compounds read low 0.981 | locus YIR030C, strain dcg1, active compounds read low 0.985 | locus YJL092W, strain hpr5, active compounds read low 1.03 | locus YJL095W, strain BCK1 (second series), active compounds read low 1.02 | locus YJL095W, strain BCK1, active compounds read low 1.03 and 1.01 | locus YJL115W, strain asf1, active compounds read low 1.03 | locus YJL129C, strain trk1, active compounds read low 1.05 | locus YJL134W, strain LCB3, active compounds read low 0.985 | locus YJL154C, strain vps35, active compounds read low 1.02 | locus YJL164C, strain tpk1, active compounds read low 1.01 | locus YJL166W, strain qcr8, active compounds read low 1.02 | locus YJL168C, strain set2, active compounds read low 0.996 | locus YJL187C, strain SWE1 (second series), active compounds read low 0.983 | locus YJR043C, strain POL32, active compounds read low 1.02 | locus YJR066W, strain TOR1, active compounds read low 0.984 | locus YJR075W, strain HOC1, active compounds read low 0.995
